# In PubChem BioAssay AID2129 (The Scripps Research Institute Molecular Screening Center, 2009):
# Out of some 320,000 compounds screened, about 2,200 (0.69%) were called active.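 The calls were made as follows: active = inhibition above the mean of all tested compounds plus 3 SD, cutoff set per campaign (cut at about 30% in these data); inactive = the rest.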 The list comes from a sample in which actives are over-represented; it also holds similar structures and randomly drawn compounds.
# Biological target: Bcl-2-like protein 1 (Homo sapiens) (UniProt Q07817)
# Sequence (Q07817 whole entry, looked up): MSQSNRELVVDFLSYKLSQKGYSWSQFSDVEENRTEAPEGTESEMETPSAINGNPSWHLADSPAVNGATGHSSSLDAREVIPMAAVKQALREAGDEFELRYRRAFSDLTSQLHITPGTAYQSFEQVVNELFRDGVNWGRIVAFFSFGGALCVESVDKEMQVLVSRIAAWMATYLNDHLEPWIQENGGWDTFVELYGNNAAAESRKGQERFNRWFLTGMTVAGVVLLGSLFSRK
# Assay: inhibitors of human Bcl-xL, primary screen, biochemical, fluorescence polarization, HTS (AID 2129);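 also: 0% = DMSO wells and 100% = unlabeled Bim-BH3 peptide competitor; inhibitors lower millipolarization by displacing the labeled peptide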
# Details: GST-Bcl-xL / FITC-Bim BH3 peptide fluorescence polarization; at 10.9 µM; active compounds read high
row,Compound,inhibition
1,Cc1nc([N+](=O)[O-])c(NCCCO)n1Cc1ccccc1,8.64% (inactive)
2,COc1ccc2cc(C(=O)C3CCCN(C(=O)c4sc(C)nc4C)C3)ccc2c1 (configuration not stated),3% (inactive)
3,Cc1cc(C)c[n+](-c2nc3ccccc3nc2[N-]S(=O)(=O)c2cccs2)c1,5.77% (inactive)
4,CCOCN(C(=O)Cn1c(C(C)O)nc2ccccc21)c1c(C)cccc1CC (configuration not stated),6.75% (inactive)
5,COc1cc(C2/C(=C(\O)c3ccc4c(c3)CC(C)O4)C(=O)C(=O)N2Cc2ccco2)ccc1O (configuration not stated),0.14% (inactive)
6,CCN1C(=O)CS/C1=N\c1nccs1,1.94% (inactive)
7,O=C(COc1ccc(Cl)cc1)NCCS(=O)(=O)N1CCN(c2ccc(F)cc2)CC1,5.68% (inactive)
8,NS(=O)(=O)c1ccc(N=Nc2c(O)[nH]c3ccc(Br)cc23)cc1,37.1% (active)
9,COc1ccccc1NC(=S)N1CCC(NC(=O)C23CC4CC(CC(C4)C2)C3)CC1,2.22% (inactive)
10,N#CC1=C(N)C(C#N)(C#N)[C@H](c2ccsc2)[C@H]2COCC=C12,37.8% (active)
11,CN1CCc2nc(SC(C(=O)O)c3ccccc3)c(C#N)c(-c3cccs3)c2C1 (configuration not stated),31.4% (active)
12,CC(C)(C)c1ccc(C(CC(=O)O)NS(=O)(=O)Cc2ccccc2)cc1 (configuration not stated),-2.32% (inactive)
13,COc1ccc(C2C3=C(CCCC3=O)N(CC(=O)O)C3=C2C(=O)CCC3)cc1,7.5% (inactive)
14,O=[N+]([O-])c1ccc(N2CCNCC2)cc1NCc1cccnc1,-23.7% (inactive)
15,Cc1ccc(S(=O)(=O)C(C#N)c2nc3ccccc3nc2N2CCCC2)cc1C (configuration not stated),87.6% (active)
16,O=C(O)c1ccc2c3c(cccc13)C(=O)N(OS(=O)(=O)c1ccccc1)C2=O,-6.08% (inactive)
17,O=C1c2ccccc2C(=O)c2c1cccc2N1CCN(Cc2ccccc2)CC1,7.24% (inactive)
18,O=C(NC1CC2CCCC(C1)N2C(=O)N1CCCCC1)C1CCCCC1 (configuration not stated),0.87% (inactive)
19,NC(=O)CC(NC(=O)Cc1cccc2ccccc12)c1ccc(NCc2cc(F)ccc2F)c([N+](=O)[O-])c1 (configuration not stated),-3.93% (inactive)
20,CCC(CC)c1nnc(NC(=O)/C=C/c2ccco2)s1,4.39% (inactive)
21,Cc1noc(C)c1CSCC(=O)Nc1nc2ccc(Oc3ccccc3)cc2s1,3.02% (inactive)

row,Compound,inhibition
1,CCCCOP(=O)(c1ccc(N(C)C)cc1)C(O)c1cc(OC)ccc1OC (configuration not stated),5.82% (inactive)
2,NS(=O)(=O)c1ccc(NC(=O)COC(=O)c2cc3ccccc3oc2=O)cc1,3.99% (inactive)
3,O=C1CCC(=O)N1c1ccc(NCCc2ccccc2F)c([N+](=O)[O-])c1,4.81% (inactive)
4,O=C(CNC(=O)c1ccccc1F)c1ccc(Br)cc1,-3.61% (inactive)
5,Cc1ccc(C(=O)N/N=C/c2cccc3ccccc23)cn1,0.59% (inactive)
6,CN(CCO)S(=O)(=O)c1ccc2c(c1)C(=O)c1cc(S(=O)(=O)N(C)CCO)ccc1-2,1.55% (inactive)
7,Cc1c(C(=O)NC2CCCCC2)oc2ccccc12,-0.72% (inactive)
8,O=C(CSC(=S)N1CCCCC1)c1c(F)cccc1F,3.52% (inactive)
9,CCOC(=O)N1CCN(Cc2nnc(-c3ccccc3Cl)o2)CC1,-2.11% (inactive)
10,O=c1onc(-c2c(F)cccc2F)n1-c1ccccc1Cl,3.32% (inactive)
11,CSc1c(SCc2ccccc2)cnn(Cc2ccccc2)c1=O,145% (active)
12,COCCNc1nc2nonc2nc1N(C)Cc1ccc(C)cc1,0.5% (inactive)
13,O=C(CNC(=O)c1ccc(F)cc1)c1ccccc1,-1.14% (inactive)
14,CCCCCN(C(=O)NC(=O)Nc1ccccc1C)S(C)(=O)=O,2.62% (inactive)
15,O=C1c2ccccc2-c2ncnc3c(N4CCOCC4)cc(N4CCOCC4)c1c23,48.5% (active)
16,COc1ccc(CCn2c(=N)c(C(=O)NCC3CCCO3)cc3c(=O)n4cccc(C)c4nc32)cc1OC (configuration not stated),1.5% (inactive)
17,Cn1c2c(c(=O)n(C)c1=O)C1c3ccccc3OCC1C(C)(C)O2 (configuration not stated),3.9% (inactive)
18,O=C(/C(=C/c1cccc(Cl)c1)c1nc2ccccc2[nH]1)c1ccccc1,-0.83% (inactive)
19,Cc1c(C(=O)NC(C)C2CC3CCC2C3)cccc1[N+](=O)[O-] (configuration not stated),0.81% (inactive)
20,COc1ccc(CNC(=O)C(C)NCc2ccccc2Cl)cc1 (configuration not stated),2.09% (inactive)
21,CC(C)c1ccc(C2C(C(=O)c3ccco3)=C(O)C(=O)N2CC2CCCO2)cc1 (configuration not stated),1.85% (inactive)

row,Compound,inhibition
1,COC(=O)c1ccc(SCc2ccccc2)nc1,6.87% (inactive)
2,CCCC1OC23CCCCC2C(C#N)(C#N)C1(C#N)C(=N)O3 (configuration not stated),82.8% (active)
3,COc1ccc(CCn2ccc(O)c(Cc3ccc(Cl)cc3Cl)c2=O)cc1OC,4.67% (inactive)
4,Cc1ccc(C2Nc3cccc4cccc(c34)N2)cc1,31.7% (active)
5,COc1ccc(-c2nc(CS(=O)CC(=O)NCc3ccccc3)c(C)o2)cc1OC (configuration not stated),4.97% (inactive)
6,Cc1oc2c(C)c3oc(=O)c(CC(=O)N[C@@H](CC(C)C)C(=O)N[C@@H](Cc4ccccc4)C(=O)O)c(C)c3cc2c1C,10.3% (inactive)
7,COCCOC(=O)c1sc(=S)n(CCOC)c1N,90.3% (active)
8,CCc1ccc(NC(=O)Nc2ccncc2)cc1,-0.23% (inactive)
9,COc1cc(C(=O)NCc2ccc3c(c2)cc(C)n3C)cc(OC)c1OC,33.2% (active)
10,Nc1cccc2c1C(=O)N(Cc1nnc(-c3ccccc3Br)o1)C2=O,48% (active)
11,CCCCCCNS(=O)(=O)c1ccccc1Br,-2.11% (inactive)
12,C=CCOc1cccc(C2C(C(=O)c3ccc(C)o3)=C(O)C(=O)N2c2nnc(C)s2)c1 (configuration not stated),88.7% (active)
13,Cc1noc(C)c1C(=O)NCC1COc2ccccc2O1 (configuration not stated),-7.18% (inactive)
14,COC(=O)/C=C(\Oc1ccccc1)C1(O)CCCCC1,1.07% (inactive)
15,CC1(OC(=O)CCc2ccccc2)C(=O)C=C2C=C(c3ccc(C#N)cc3)N(CCc3ccccn3)C=C2C1=O (configuration not stated),25.8% (inactive)
16,COc1ccc(C2=CC(c3cccc(OC)c3)n3nnnc3N2)cc1 (configuration not stated),29.1% (inactive)
17,O=C1CCC(=O)N1CCOP1(=O)COc2ccccc2OC1,4.75% (inactive)
18,CCOC(=O)/C(=C\c1ccc([N+](=O)[O-])cc1)C(=O)c1cc(C(C)=O)c(Nc2ccccc2)s1,1.23% (inactive)
19,O=c1[nH]c(=S)[nH]c2[nH]c(=S)[nH]c12,44% (active)
20,COc1ccc2nc(SCc3ccccc3)nc(C)c2c1,1.64% (inactive)
